The values that follow come from PubChem BioAssay AID651958 (The Scripps Research Institute Molecular Screening Center, 2012).

The structures appear in SMILES notation. Among all 370,000 compounds or so, about 2,000 (0.54%) were called active. The full list was thinned out, with actives kept by preference. Unmarked numbers belong to inactive results. No stated cut-off is given here; in the data, active means inhibition above about 30%; inactive means the rest.

As usually defined, the inhibition is the change of the read-out against control, counted positive when it falls.

The assay relates to Crimean-Congo hemorrhagic fever virus L polyprotein viral ovarian tumor (vOTU) protease domain. Kind of assay: CCHFV vOTU protease inhibitors, primary screen, biochemical, Pep-AMC substrate, fluorescence (AID 651958). Further: 0% = vehicle wells with enzyme and 100% = no enzyme wells. To be noted: at 11.5 µM, hits give high values.
For the molecule `CCCCNS(=O)(=O)c1ccc2nc(SCC(=O)Nc3cc(C)cc(C)c3)[nH]c2c1`, the inhibition is 4.67%. `CCCCCCCNc1nc(Cl)nc(NCCO)n1`: the inhibition was 12.8%. Regarding `COc1cc(NC(=S)N2CCCC(C)C2)c(OC)cc1Cl` (stereo not given), the inhibition was 7.18%. Take `COc1cc(CCC(=O)OCC(=O)Nc2cccc(S(N)(=O)=O)c2)cc(OC)c1OC`: the inhibition is -0.39%.

In the case of `COc1cc(C(=O)N2CCN(C/C=C/c3ccccc3)CC2)cc(OC)c1C`, the inhibition was 11.4%. Regarding `CC(C)[C@H](NC(=O)N1CCn2c1nc1ccccc12)C(=O)NCCc1ccccc1`, the inhibition was 25.4%.

For `CN1CCN(c2ccncc2S(=O)(=O)N2CCCC2)CC1`, the inhibition is -8.15%. Take `CCC1(C)Cc2c(sc3nnn(CC(=O)Nc4ccc(Cl)cc4)c(=O)c23)CO1` (stereo not given): the inhibition was -1.67%. In the case of `CSCCC(NC(=O)COc1ccccc1)C(=O)N1CCN(c2cccc(C(F)(F)F)c2)CC1` (stereo not given), the inhibition was 13.9%. Consider `CCN(CC)C(=O)C1=C(C)N(Cc2ccc(C(C)(C)C)cc2)C(=O)C(CC(=O)NCc2cccc3ccccc23)C1` (stereo not given), for which the inhibition was 31.8% (active). The figure for `Cc1ccc(S(=O)(=O)N2CCC(=O)N([C@H](COCc3ccccc3)Cc3ccccc3)CC2)cc1` is 4.4%; for `CCN1CCN(CC(=O)c2cc(OC)c(OC)c(OC)c2)CC1` it is -2.49%. Take `COc1cc(CN2CCCC(C(=O)c3ccc(SC)cc3)C2)cc(Cl)c1O` (stereo not given): the inhibition is 2.91%.

For `COc1ccc(CN2CCC(C)(Oc3cccc(F)c3)C2)c2ccccc12` (stereo not given), the inhibition was 10%.

Consider `CCN(CC)c1ccc(NC(=O)CN2C(=O)NC3(CCc4ccccc43)C2=O)cc1` (stereo not given), for which the inhibition is -2.95%. In the case of `Cc1cc(F)ccc1S(=O)(=O)Nc1ncnc2scc(-c3ccc(F)cc3)c12`, the inhibition was -9.09%. In the case of `O=C(Nc1cccc(S(=O)(=O)N2CCCC2)c1)c1cncc(Br)c1` it was 6.4%; in that of `NNC(=O)c1cccc(COCC(F)(F)C(F)F)c1`, -1.18%. As for `O=C(O)c1ccc(NS(=O)(=O)c2ccc3c(c2)C(=O)c2cc(S(=O)(=O)Nc4ccc(C(=O)O)cc4)ccc2-3)cc1`, the inhibition is 14.6%. For `O=C(CNC(c1ccccc1)c1ccccc1)Nc1ccc(F)cc1`, the inhibition was -6.64%. For `Cc1ccc([C@H]2C[C@H](O)[C@@H](n3cc(COC(=O)c4ccccc4)nn3)CN2C(=O)C2CCCCC2)cc1`, the inhibition is 9.18%.

Turning to `OCC(CO)(CO)NCc1ccc(-c2ccccc2)cc1`, the inhibition is -4.11%. `Cn1cc(CN2CCC(C(O)CCc3ccccc3)CC2)c(-c2ccccc2F)n1` (stereo not given): the inhibition was -4.04%. Consider `CSCC(=O)N1CCCC(C(=O)c2cc(F)ccc2F)C1` (stereo not given), for which the inhibition is -7.31%. As for `CCOC1=C2CN(S(=O)(=O)c3ccc(C)cc3)[C@H](c3cccs3)C[C@H]2[C@H]2C(=O)N(c3ccccc3)C(=O)[C@H]2C1`, the inhibition was -5.03%. The figure for `Cc1ccc(-n2ncc(C(=O)NC3CC3)c2C2CCN(C(=O)OC(C)(C)C)CC2)c(C)c1` is 16%. On to `Cc1ccc(C(=O)NC2CC(C)(C)NC(C)(C)C2)c(C)c1`, for which the inhibition was -8.23%.

As for `Cc1ccc(S(=O)(=O)N2[C@@H](c3ccc(Br)cc3)C(C(=O)O)=C[C@H]2CC2CCCC2)cc1`, the inhibition was 34.2% (active). In the case of `COc1c(Br)cc2c(C)c(C(=O)N3CCOCC3)oc2c1Br` it was -3.21%; in that of `COc1ccc(C(C)=O)cc1CSc1nc2nc(C)cc(C)n2n1`, -9.62%. `CCCCC[C@@H]1C=C(C(=O)O)[C@H](c2ccc(C#N)cc2)N1S(=O)(=O)c1ccc(C)cc1`: the inhibition was 16.8%. The figure for `O=S(=O)(Cc1noc(-c2ccc(OC(F)(F)F)cc2)n1)c1ccc(F)cc1` is 2.35%. Regarding `COc1ccc2c(c1)C(C)=CC(C)(C)N2C(=O)Nc1ccccc1`, the inhibition is 51.4% (active). For `COc1cc(CN2CCCN(C)CC2)c([N+](=O)[O-])cc1OC`, the inhibition is -3.03%. As to `Cc1ccc(S(=O)(=O)N2CCN(C(=O)Cn3c(=O)cnc4ccccc43)CC2)c(C)c1`, the inhibition was 14.9%. In the case of `CN1CCN(C(=O)C2=C[C@H](c3ccc4c(c3)OCO4)C[C@H](OCc3ccc(CO)cc3)O2)CC1` it was -2.44%; in that of `O=C1Nc2cc(C(=O)N3CCN(c4ccc(F)cc4)CC3)ccc2NC1CSCc1cccc(F)c1` (stereo not given), 32.1% (active); in that of `O=C(NCCc1c[nH]c2ccc(Cl)cc12)c1ccc([N+](=O)[O-])cc1`, -0.42%. Turning to `COc1ccc(CN(Cc2ccco2)S(=O)(=O)c2ccc(S(=O)(=O)N3CCCC3)cc2)cc1`, the inhibition was -4.58%. As to `O=C(c1ccccc1)c1cccn1CC(=O)N1CCN(c2ccc(F)cc2)CC1`, the inhibition is -2.38%.

`COCCNC(=O)c1onc(CSc2cccc(C)c2)c1C(=O)O`: the inhibition is -0.14%. Regarding `CSCCC(NS(=O)(=O)c1ccc2c(c1)oc(=O)n2C)C(=O)NC1CCCc2ccccc21` (stereo not given), the inhibition is 7.61%.

For `O=C(CCl)N(Cc1cccc([N+](=O)[O-])c1)c1cccc(Cl)c1`, the inhibition is 0.95%.

For the molecule `O=C(Nc1ccc(S(=O)(=O)NCC2CCCO2)cc1)c1ccc(F)cc1` (stereo not given), the inhibition is 14%. On to `COc1ccc(F)cc1C(=O)C1CCCN(C(=O)CCc2ccccn2)C1` (stereo not given), for which the inhibition was 32.7% (active). With `O=C(O)c1cc(S(=O)(=O)Nc2ccc3cn[nH]c3c2)ccc1Br`, the inhibition was 36% (active). The figure for `CCCS(=O)(=O)NC(=O)C1(C)CCCN(C(=O)c2cc(C)on2)C1` (stereo not given) is -4.97%; for `CCc1ccc(/C=N/NC(=O)c2ccc(OC3CCCC3)cc2)s1` it is 12.3%; for `CC(=O)NS(=O)(=O)c1ccccc1` it is -12.3%. Regarding `CC(C)c1ccc(NC(=O)COC(=O)c2ccc(CN3CCCC3=O)cc2)cc1`, the inhibition is 3.69%. The figure for `COc1ccccc1C1C(C#N)=C(N)Oc2c1c(-c1ccccc1)nn2-c1ccccc1` (stereo not given) is 31% (active); for `CCOC(=O)c1ccc(NC(=O)C2CC(=O)Nc3nc4ccccc4n32)cc1` (stereo not given) it is 19.2%; for `Cc1coc2c(O)cc3c(c12)OC1(N2CCCCC2)C(=O)NCCCC31` (stereo not given) it is 51.9% (active). For `COc1ccccc1CNS(=O)(=O)c1cc2c3c(c1)CCC(=O)N3CCC2`, the inhibition was 31.9% (active). In the case of `O=S(=O)(c1ccc(Sc2nnc3ccccn23)nc1)N1CCOCC1`, the inhibition is -14.3%. For `CCOC(=O)c1ccc(NC(=O)c2nc[nH]c2C(=O)N[C@@H](CCCCNC(=O)OC(C)(C)C)C(=O)OC(C)(C)C)cc1`, the inhibition was 29.6% (active). In the case of `CCOc1ccc(C2C(C#N)=C(N)N(N(C)C)C3=C2C(=O)CCC3)cc1` (stereo not given) it was 16.2%; in that of `CCCCC(=O)N(C)c1c(CC)nc2c(OCc3ccc(Cl)cc3Cl)cccn12`, 28.5%. In the case of `CC(C)(C)OC(=O)NCCCCCNC(=O)c1[nH]cnc1C(=O)Nc1nccs1` it was 0.59%. In the case of `COc1ccc(CCn2c(O)c(C=NCCCn3ccnc3)c(=O)[nH]c2=O)cc1OC` it was 2.55%; in that of `CCOC(=O)NN1C(=O)c2ccccc2NC1c1ccccc1O` (stereo not given), -25.4%. In the case of `CCCn1c(N)c(C(=O)CSc2nnc(Cc3cccs3)n2C2CC2)c(=O)[nH]c1=O`, the inhibition was -3.09%. In the case of `CC(=O)NC(C(=O)NCC(N)=O)C(C)C` (stereo not given), the inhibition was 3.21%. In the case of `COc1ccc(-n2nnnc2C(c2cccc3ccccc23)N2CCC(n3c(=O)[nH]c4ccccc43)CC2)cc1` (stereo not given) it was 7.58%; in that of `CN(C)c1ccc(N/C=C/C(=O)C(F)(F)F)cc1`, 65% (active). With `CCN(C[C@H]1N[C@@](CC)(C(=O)OC)[C@H]2C(=O)N(Cc3ccccc3)C(=O)[C@@H]12)S(=O)(=O)c1ccc(C(F)(F)F)cc1`, the inhibition is 29.7% (active).

Consider `c1ccc(N2Cc3ccccc3-n3nncc3C2)nc1`, for which the inhibition was -2.36%. With `O=C(COc1coc(CN2CCN(c3ccccc3)CC2)cc1=O)N1CCc2ccccc21`, the inhibition is -8.86%. On to `CC(C(=O)Nc1ccccc1-c1ccccc1)N1CCOCC1` (stereo not given), for which the inhibition was 30% (active). As for `CCN(CC)C(=O)[C@@H]1C=C2c3cccc4[nH]c(Br)c(c34)C[C@H]2N(C)C1`, the inhibition is 33.8% (active).

With `Cc1cn(C)c(=O)n(C)c1=O`, the inhibition is -10.2%. For the molecule `NS(=O)(=O)c1ccc(CCNC(=O)c2ccc(Cl)cc2[N+](=O)[O-])cc1`, the inhibition is 2.43%. The figure for `CCCS(=O)(=O)NC(=O)C1(C)CCCN(C(=O)c2cccs2)C1` (stereo not given) is 4.76%; for `CC1(C)CN(CCc2ccccc2)C(=O)[C@H]1CC(=O)Nc1ccc(Br)cc1` it is 21.8%. As to `Cc1cccc(N)c1SC1CCCCC1O` (stereo not given), the inhibition is -10%.

Turning to `Cc1ccc(S(=O)(=O)N(c2cccc(C)c2)C2CCS(=O)(=O)C2)cc1` (stereo not given), the inhibition was 4.15%. As to `CCN(CC(=O)NCc1cccs1)c1nnnn1-c1ccccc1`, the inhibition was -6.07%.

With `CN(C)N1C(N)=C(C#N)C(c2ccc(Br)cc2)C2=C1CCCC2=O` (stereo not given), the inhibition is 35.1% (active).

In the case of `Cc1cc(C)c2c(=O)[nH]c(SCC(=O)Nc3ccc(Br)cc3)nc2n1`, the inhibition is 36% (active). As for `O=C1Cc2ccccc2Sc2ccc(Cl)cc21`, the inhibition is 7.8%. With `COCCn1c(SCc2nc3cc(OC)c(OC)cc3c(=O)[nH]2)nnc1-c1ccncc1`, the inhibition was -3.09%. Regarding `Cc1oc2c(c1C(=O)N1CCOCC1)C(=O)c1ccccc1C2=O`, the inhibition is 70.8% (active). Regarding `CCOC(=O)C1=C(C)c2ccccc2OC1C(=O)OCC` (stereo not given), the inhibition is 16.2%. The figure for `C#CCO[C@@H]1C[C@H](n2cnc3c(=O)[nH]c(NC(=O)C(C)C)nc32)O[C@@H]1CO` is -9.39%. Take `CN1CCCc2cc(C#N)c(=O)[nH]c21`: the inhibition was -314%. As to `COC(=O)c1cc(C(=O)OCC(=O)Nc2cc(C)on2)cc([N+](=O)[O-])c1`, the inhibition was 4.92%. Regarding `O=C(C(=O)N1CCC(CNS(=O)(=O)Cc2ccccc2)CC1)c1cc2ccccc2o1`, the inhibition was -0.44%. For the molecule `Cc1ccc(-c2nnc(SCC(=O)Nc3ccc(Oc4ccccc4)cc3)n2Cc2ccco2)cc1`, the inhibition was 6.1%. The figure for `CCn1nnnc1SCC(=O)Nc1ccc(N(C)C)cc1` is 30.6% (active); for `O=C(CSc1nc2[nH]ncc2c(=O)[nH]1)Nc1ccc(F)cc1` it is -2.83%.
